Records with an inconclusive call do not appear. Entries that show only a call come without a potency. The source made the active and inactive calls. Calls come from the whole dose curve; as a rule, active = well fitted inhibition curve with a large enough effect; inconclusive = small, poorly fitted or top-dose-only effect; inactive = flat fitted curve, though single readings scatter. Where a SMILES comes first, the peptide text is derived from it.
Test: P-glycoprotein substrates identified in KB-8-5-11 adenocarcinoma cell line, qHTS therapeutic library screen (AID 1346987); note: nearly all actives have a fitted effect of over 65% in size
Conditions: KB-8-5-11 (P-gp overexpressing) viability, CellTiter-Glo, 72 h; series mostly up to 44.5 µM
How it was run: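 Luminescence from CellTiter-Glo, read 5 min after addition, quantified survival of KB-8-5-11 (P-gp-overexpressing) cells exposed to compounds for 72 h. AC50 was derived from concentration-response curves.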
With `Oc1ccc([C@H]2COc3cc(O)ccc3C2)cc1` the Potency was “inactive”.
In the case of `Cc1ncc([N+](=O)[O-])n1CC(O)CN1CCOCC1` (centres undefined), the Potency is reported as “inactive”.
For `Cc1cc(/C=C/c2ccc3cc(N(C)C)ccc3[n+]2C)c(C)n1-c1ccccc1`, the Potency was “inactive”.
For `C=CC(C)(C)C1(CC2NC(=O)C3CCCN3C2=O)C(=O)Nc2cc3c(cc21)C=CC(C)(C)O3` (centres undefined), the Potency was “inactive”.
In the case of `CC1=CC(=O)C2C(C)(C)CCCC2(C)C12CCC1(COC(=O)C1)O2` (centres undefined), the Potency is reported as “inactive”.
With `CC(C)(O)c1ccc2c(c1)C(=O)CC1[C@](C)(CO)CCC[C@]21C` (some centres undefined) the Potency was “inactive”.
With `COC(=O)C1=COC(OC2OC(CO)C(O)C(O)C2O)C2C1CC(OC(=O)C(O)CC(=O)O)C2C` (centres undefined) the Potency was “inactive”.
With `C[C@@H](OC(=O)/C=C/c1ccc(O)cc1)C1=C[C@]2(C=C[C@@H]3C(C(=O)O)=CO[C@@H](O[C@@H]4O[C@H](CO[C@@H]5O[C@H](CO)[C@@H](O)[C@H](O)[C@H]5O)[C@@H](O)[C@H](O)[C@H]4O)[C@@H]32)OC1=O` the Potency was “inactive”.
In the case of `C=C1CC[C@@H]2[C@](C)(CO[C@@H]3O[C@H](CO)[C@@H](O)[C@H](O)[C@H]3O)CCC[C@@]2(C)[C@@H]1CCC1=CCOC1=O`, the Potency is reported as “inactive”.
With `Cc1cn2c(N)c(Cl)cc(C(=O)NCC3CCN(CC(C)C)CC3)c2n1` the Potency was “inactive”.
With `C=C1CCC2(OC1)OC1CC3C4CC=C5CC(O)CC(O[C@@H]6OC[C@@H](O)[C@H](O)[C@H]6O)C5(C)C4CCC3(C)C1(O)C2C` (some centres undefined) the Potency was “inactive”.
In the case of `CCNC(=O)[C@@H]1CCCN1C(=O)[C@H](CCCN=C(N)N)NC(=O)[C@H](CC(C)C)NC(=O)[C@@H](Cc1c[nH]c2ccccc12)NC(=O)[C@H](Cc1ccc(O)cc1)NC(=O)[C@H](CO)NC(=O)[C@H](Cc1c[nH]c2ccccc12)NC(=O)[C@H](Cc1cnc[nH]1)NC(=O)[C@@H]1CCC(=O)N1`, the Potency is reported as 8.2 µM (active).
In the case of `COc1c(C)c(C(=O)c2ccc(N)c(C(=O)O)c2)n2ccccc12`, the Potency is reported as “inactive”.
In the case of `C[C@@H]1CC[C@]2(C)C3(C)CC[C@@]2(OC3=O)[C@@]12C[C@H](c1ccoc1)OC2=O`, the Potency is reported as “inactive”.
For `C=C(C(=O)O)C1CCC(C)C2CCC(=O)OC2(C)C1` (centres undefined), the Potency was “inactive”.
In the case of `CC1=CCC(C(C)(C)O)CC1` (centres undefined), the Potency is reported as “inactive”.
With `CC1CC(=O)C2=C(O1)OC1(C)CCC3C(C)(C)C=CC(=O)C3(C)C1C2` (centres undefined) the Potency was “inactive”.
In the case of `COC(=O)CC1(O)C(=O)Nc2ccccc21` (centres undefined), the Potency is reported as “inactive”.
In the case of `CC1(C)C(C=C(Cl)Cl)C1C(=O)OCc1cccc(Oc2ccccc2)c1` (centres undefined), the Potency is reported as “inactive”.
In the case of `CN(NC(=O)CC(=O)NN(C)C(=S)c1ccccc1)C(=S)c1ccccc1`, the Potency is reported as 0.0517 µM (active).
In the case of `CC(C)C(C#N)O[C@@H]1O[C@H](CO[C@@H]2OC[C@](O)(CO)[C@H]2O)[C@@H](O)[C@H](O)[C@H]1O` (some centres undefined), the Potency is reported as “inactive”.
With `C[C@@H]1O[C@@H](O[C@H]2[C@H](OC(=O)[C@]34CCC(C)(C)C[C@H]3C3=CCC5[C@@]6(C)C[C@H](O)[C@H](O[C@@H]7O[C@H](CO[C@@H]8OC[C@H](O)[C@H](O)[C@H]8O)[C@@H](O)[C@H](O)[C@H]7O)C(C)(C)C6CC[C@@]5(C)[C@]3(C)C[C@H]4O)OC[C@@H](O)[C@@H]2O)[C@H](O)[C@H](O[C@@H]2OC[C@](O)(CO)[C@H]2O)[C@H]1O[C@@H]1OC[C@H](O)[C@H](O[C@@H]2OC[C@@H](O)[C@H](O)[C@H]2O)[C@H]1O` (some centres undefined) the activity change, negative = cytotoxicity was 7.52% [at 9.29 µM] (inactive).
In the case of `C[C@@H]1O[C@@H](O[C@H]2[C@H](O[C@H]3CO[C@@H](O[C@H]4CC[C@@]5(C)C(CC[C@]6(C)C5CC[C@]57OC[C@@]8(CC[C@](C)(CO)CC85)[C@H](O)C[C@]76C)C4(C)C)[C@H](O[C@@H]4O[C@H](CO)[C@@H](O)[C@H](O)[C@H]4O)[C@H]3O)O[C@H](CO)[C@@H](O)[C@@H]2O)[C@H](O)[C@H](O)[C@H]1O` (some centres undefined), the activity change, negative = cytotoxicity is reported as 8.31% [at 9.29 µM] (inactive).
In the case of `CC1=C(CC(=O)O)c2cc(F)ccc2C1=Cc1ccc(S(C)(=O)=O)cc1`, the Potency is reported as “inactive”.
For `C=C1CCC2C(C)(C)C(O)CCC2(C)C1CCC(C)CCOC(=O)CCC(=O)O` (centres undefined), the Potency was “inactive”.
For `CCC[C@@H]1C[C@@H](C(=O)N[C@@H]([C@H]2O[C@H](SC)[C@H](OP(=O)(O)O)[C@@H](O)[C@H]2O)[C@H](C)Cl)N(C)C1`, the Potency was “inactive”.
In the case of `C=C1C[C@]23C[C@H]1CC[C@H]2[C@]1(C)CCC[C@@]2(CO)C(=O)O[C@H]([C@H]21)[C@@H]3O`, the Potency is reported as “inactive”.
For `O=C(OCC12OC1C=CC(OC(=O)c1ccccc1)C2O)c1ccccc1` (centres undefined), the Potency was “inactive”.
For `COc1cc(-c2cccc(O)c2)cc2c1OCO2`, the Potency was “inactive”.
For `C[C@]12C=CC(=O)C=C1CC[C@@H]1[C@@H]2[C@@H](O)C[C@@]2(C)[C@H]1CC[C@]2(O)C(=O)COC(=O)CCC(=O)O`, the Potency was “inactive”.
With `COc1cccc(-c2ccc([C@@H](Oc3cc(-c4ccc(C[C@H](N)C(=O)O)cc4)nc(N)n3)C(F)(F)F)cc2)c1` the Potency was “inactive”.
With `Cc1c(N2C(=O)c3ccc(C(=O)O)cc3C2=O)c(=O)n(-c2ccccc2)n1C` the Potency was “inactive”.
With `CC(C)c1ccc(CC(=O)N2CCC[C@@H](c3cccc(OC(C)(C)C(=O)O)c3)C2)cc1` the Potency was “inactive”.
For `OC[C@H]1O[C@@H](Oc2ccc(O)c3cccc(O)c23)[C@H](O)[C@@H](O)[C@@H]1O`, the Potency was “inactive”.
With `CCS(=O)(=O)N1CCC([C@@H](C)n2c(C)c(C(=O)NCc3c(OC)cc(C)[nH]c3=O)c3ccccc32)CC1` the Potency was “inactive”.
For `CO[C@@H]1[C@@H](O[C@@H]2O[C@H](C)[C@@H](O[C@H]3C[C@@](C)(O)[C@@H](OC(=O)CC(C)C)[C@H](C)O3)[C@H](N(C)C)[C@H]2O)[C@@H](CC=O)C[C@@H](C)C(=O)/C=C/C2OC2C[C@@H](C)OC(=O)C[C@H]1OC(C)=O` (some centres undefined), the Potency was “inactive”.
For `C[C@@H](O)[C@H](N)C(=O)N1CCC[C@H]1C(=O)N1CCC[C@H]1C(=O)N[C@H](C(N)=O)[C@@H](C)O` (H-TPPT-NH2), the outcome was “inactive [at 9.29 µM]”.
With `Nc1ncnc2c1ncn2[C@H]1CCCO1` the Potency was “inactive”.
For `CCC[C@@H]1C[C@@H](C(=O)N[C@H](C(C)Cl)[C@H]2O[C@H](SC)[C@H](O)[C@@H](O)[C@H]2O)N(C)C1` (some centres undefined), the Potency was “inactive”.
Potency is the fitted concentration of half-maximal effect.
